Several values for one entry are separate records, joined by “and”; a condition that tells them apart may be missing. Identical values can stand only once. A number with no mark means an inactive call. Inconclusive results are not listed. Where a call stands in place of a potency, no number is given. Activity calls are given as the source filed them. Unless noted, calls come from the whole dose curve; as a rule, active = well fitted curve in the direction sought with a large enough effect in the repeat runs; inconclusive = weak or mixed curves; inactive = no such curve, though single readings can be large; an effect the other way counts as inactive or inconclusive.
What was measured:
[1] = molecular target: Thyrotropin receptor (Homo sapiens) (UniProt P16473); assay: qHTS assay to identify small molecule antagonists of the thyroid stimulating hormone receptor (TSHR) signaling pathway (AID 1259385; calls by dose curve; note: nearly all actives have a fitted effect of over 20% in size; note: potency is the fitted concentration of half-maximal effect)
How it was run: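 Antagonist mode: compound-treated TSHR-expressing HEK293 cells were stimulated with 1.5 ng/mL TSH (final) in presence of Ro20-1724 for 30 min at RT. HTRF cAMP detection after 1 h; each compound tested at 15 concentrations, triplicate.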

[2] = qHTS assay to identify small molecule agonists of the estrogen receptor alpha (ER-alpha) signaling pathway in the presence of an antagonist - cell viability counter screen (AID 1259386);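 note: cells exposed to compounds for 22 h at 37 °C before the viability read; nearly all actives have a fitted effect of over 30% in size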; note: potency is the fitted concentration of half-maximal effect; for activity change, negative = cytotoxicity: series mostly up to about 92 µM
How it was run: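 Using estrogen-depleted VM7Luc4E2 cells, the 15-concentration compound series was applied together with 10.0nM ICI-182,780 and incubated 22hr at 37C/5% CO2. Cell viability was then scored by CellTiter-Fluor.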

[3] = molecular target: Progesterone receptor (Homo sapiens) (UniProt P06401); assay: qHTS assay to identify small molecule agonists of the progesterone receptor (PR) signaling pathway (AID 1346784; calls by dose curve; note: nearly all actives have a fitted effect of over 30% in size)
How it was run: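 Reporter assay, GripTite PR-UAS-bla HEK 293T cells: 16 hr exposure to DMSO-dissolved compounds at 37C, 5% CO2, in steroid-depleted (2% charcoal-stripped FBS) medium; beta-lactamase measured by FRET fluorescence.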

[4] = molecular target: Progesterone receptor (Homo sapiens) (UniProt P06401); assay: qHTS assay to identify small molecule antagonists of the progesterone receptor (PR) signaling pathway (AID 1346795; active = well fitted inhibition curve with a large enough effect in the signal ratio in the repeat runs, not every such curve was filed as active; the % refers to the signal ratio; note: potency is the fitted concentration of half-maximal effect)
How it was run: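 Stimulus R5020 at 1 nM final; cells HEK293T PR-UAS-bla; medium with 2% charcoal-stripped FBS; compound exposure 16 hr at 37C, 5% CO2; detection by FRET beta-lactamase substrate, 2 hr, room temperature.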

[5] = qHTS assay to identify small molecule antagonists of the progesterone receptor (PR) signaling pathway - cell viability counter screen (AID 1346798); note: nearly all actives have a fitted effect of over 50% in size; note: potency is the fitted concentration of half-maximal effect; for activity change, negative = cytotoxicity: series mostly up to about 92 µM
How it was run: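 In the same plates used for the beta-lactamase readout, cell viability of compound- and R5020-treated PR-UAS-bla HEK293T cells (16 hr, 37C) was assessed by CellTiter-Glo luminescence.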

[6] = qHTS assay to identify small molecule agonists of the progesterone receptor (PR) signaling pathway - cell viability counter screen (AID 1346799; calls by dose curve; note: nearly all actives have a fitted effect of over 45% in size; note: potency is the fitted concentration of half-maximal effect)
How it was run: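 Multiplexed viability read: CellTiter-Glo luminescence, 30 min RT, following LiveBLAzer FRET measurement on PR-UAS-bla HEK293T cells exposed to compounds 16 hr.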

[7] = qHTS assay to identify small molecule antagonists of the TGF-beta/Smad signaling pathway - cell viability counter screen (AID 1346824); note: nearly all actives have a fitted effect of over 50% in size; note: potency is the fitted concentration of half-maximal effect
How it was run: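 Cytotoxicity counter-screen run in the same wells as the beta-lactamase Smad reporter read: CellTiter-Glo luminescence after 30 min at room temperature. HEK 293T SBE-bla cells had 5 hr compound exposure at 37 C with TGF-beta1 (0.25 ng/mL stock).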

[8] = qHTS assay to identify small molecule agonists of the TGF-beta/Smad signaling pathway - cell viability counter screen (AID 1346829); note: top concentration of the series differs between compounds; nearly all actives have a fitted effect of over 45% in size
How it was run: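 Compound-treated SBE-bla HEK 293T cells (5 hr, 37 C) were assessed for viability with CellTiter-Glo in parallel with the reporter read.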

[9] = qHTS assay to identify small molecule agonists of the TGF-beta/Smad signaling pathway (AID 1346859; active = well fitted activation curve with a large enough effect in the signal ratio in the repeat runs, not every such curve was filed as active; the % refers to the signal ratio; note: series mostly up to about 77 µM)
How it was run: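 Screening used HEK 293T SBE-bla cells at 4,000/well. Test agents: 5 hr, 37 C. Detection: FRET substrate, 2 hr RT, then excitation 405 nm with emissions at 460 and 530 nm.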

[10] = molecular target: Thyrotropin-releasing hormone receptor (Homo sapiens) (UniProt P34981); assay: qHTS assay to identify small molecule antagonists of the thyrotropin-releasing hormone receptor (TRHR) signaling pathway (AID 1346877; active = well fitted inhibition curve with a large enough effect in the repeat runs, not every such curve was filed as active; note: series mostly up to about 51 µM)
How it was run: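 Calcium signal in dye-loaded TRHR/HEK293 cells; compounds added 5 min before TRH (1 nM final); fluorescence monitored 3 min at 1 s steps.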

Sequence of Thyrotropin receptor (Homo sapiens) (P16473 whole entry, looked up): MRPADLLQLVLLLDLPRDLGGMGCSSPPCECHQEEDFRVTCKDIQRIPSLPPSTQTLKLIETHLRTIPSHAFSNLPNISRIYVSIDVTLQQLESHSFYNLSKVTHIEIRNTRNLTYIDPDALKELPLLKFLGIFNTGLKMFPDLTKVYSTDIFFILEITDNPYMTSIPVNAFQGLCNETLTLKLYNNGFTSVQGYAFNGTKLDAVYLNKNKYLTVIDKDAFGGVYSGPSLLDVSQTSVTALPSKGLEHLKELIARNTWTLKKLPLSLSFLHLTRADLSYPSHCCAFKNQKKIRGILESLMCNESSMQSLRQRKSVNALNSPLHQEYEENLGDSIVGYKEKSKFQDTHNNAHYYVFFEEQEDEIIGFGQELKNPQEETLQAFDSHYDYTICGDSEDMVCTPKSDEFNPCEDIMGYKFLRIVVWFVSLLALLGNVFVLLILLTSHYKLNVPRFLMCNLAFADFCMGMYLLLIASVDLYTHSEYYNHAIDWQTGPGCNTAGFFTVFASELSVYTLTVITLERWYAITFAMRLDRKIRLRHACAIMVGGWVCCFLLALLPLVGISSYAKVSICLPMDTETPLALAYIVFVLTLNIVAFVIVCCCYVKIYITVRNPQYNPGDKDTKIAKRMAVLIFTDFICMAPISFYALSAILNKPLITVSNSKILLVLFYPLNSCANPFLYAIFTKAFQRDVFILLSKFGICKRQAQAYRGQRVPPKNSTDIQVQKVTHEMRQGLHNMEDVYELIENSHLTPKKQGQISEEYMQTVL
Sequence of Progesterone receptor (Homo sapiens) (P06401 whole entry, looked up): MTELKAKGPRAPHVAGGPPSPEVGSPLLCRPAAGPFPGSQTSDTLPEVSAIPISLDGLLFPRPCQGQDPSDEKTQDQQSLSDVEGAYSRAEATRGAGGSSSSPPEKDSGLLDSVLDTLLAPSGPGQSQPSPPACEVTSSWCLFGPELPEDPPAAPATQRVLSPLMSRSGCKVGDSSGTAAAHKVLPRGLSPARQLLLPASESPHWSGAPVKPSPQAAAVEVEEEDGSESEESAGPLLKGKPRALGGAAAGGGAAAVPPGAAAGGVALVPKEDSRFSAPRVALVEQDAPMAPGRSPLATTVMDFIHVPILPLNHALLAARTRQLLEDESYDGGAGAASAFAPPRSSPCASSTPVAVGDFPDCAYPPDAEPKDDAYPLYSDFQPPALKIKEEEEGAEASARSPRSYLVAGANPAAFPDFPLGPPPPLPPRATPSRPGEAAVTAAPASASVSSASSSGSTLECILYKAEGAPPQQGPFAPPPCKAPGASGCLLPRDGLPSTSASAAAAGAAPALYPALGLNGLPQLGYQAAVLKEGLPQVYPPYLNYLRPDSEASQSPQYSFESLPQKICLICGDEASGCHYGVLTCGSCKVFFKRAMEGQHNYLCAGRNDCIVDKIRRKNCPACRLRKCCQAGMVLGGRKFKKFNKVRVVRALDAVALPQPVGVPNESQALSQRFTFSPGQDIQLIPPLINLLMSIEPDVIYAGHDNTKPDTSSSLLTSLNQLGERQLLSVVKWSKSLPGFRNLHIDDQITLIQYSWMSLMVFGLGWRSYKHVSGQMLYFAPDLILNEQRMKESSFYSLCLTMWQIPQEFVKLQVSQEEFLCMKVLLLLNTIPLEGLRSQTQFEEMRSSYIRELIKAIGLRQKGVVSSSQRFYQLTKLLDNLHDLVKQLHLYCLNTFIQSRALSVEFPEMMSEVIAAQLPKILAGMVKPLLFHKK
Sequence of Thyrotropin-releasing hormone receptor (Homo sapiens) (P34981 whole entry, looked up): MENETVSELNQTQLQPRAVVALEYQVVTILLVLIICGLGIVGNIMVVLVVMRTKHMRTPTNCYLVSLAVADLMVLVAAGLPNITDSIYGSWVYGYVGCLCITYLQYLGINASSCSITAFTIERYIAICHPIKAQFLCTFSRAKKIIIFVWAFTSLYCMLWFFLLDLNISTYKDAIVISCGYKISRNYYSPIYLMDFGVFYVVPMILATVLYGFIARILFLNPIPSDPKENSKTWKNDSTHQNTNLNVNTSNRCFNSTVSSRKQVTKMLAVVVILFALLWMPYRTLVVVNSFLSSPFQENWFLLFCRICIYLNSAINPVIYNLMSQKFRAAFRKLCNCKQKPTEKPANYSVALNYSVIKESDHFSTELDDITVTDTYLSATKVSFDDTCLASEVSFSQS

COc1ccccc1OCC(O)CN1CCN(CC(=O)Nc2c(C)cccc2C)CC1 (centres undefined)
Potency [1]: inactive | Potency [2]: inactive | Potency [3]: inactive | Potency [4]: inactive | Potency [5]: inactive | Potency [6]: inactive | Potency [7]: inactive | outcome [8]: inactive | outcome [9]: inactive | outcome [10]: inactive

CCCc1cc(C(N)=S)ccn1
Potency [1]: inactive | Potency [2]: inactive | Potency [3]: inactive | Potency [4]: inactive | Potency [5]: inactive | Potency [6]: inactive | Potency [7]: inactive | outcome [8]: inactive | outcome [9]: inactive

N=C(N)c1ccc(OCCCOc2ccc(C(=N)N)cc2)cc1
Potency [1]: inactive | Potency [2]: inactive | Potency [3]: inactive | Potency [4]: inactive | Potency [5]: inactive | Potency [6]: inactive | Potency [7]: inactive | outcome [8]: inactive | outcome [9]: inactive

NC(=O)Nc1ccccc1
Potency [1]: inactive | Potency [2]: inactive | Potency [3]: inactive | Potency [4]: inactive | Potency [5]: inactive | Potency [6]: inactive | Potency [7]: inactive | outcome [8]: inactive | outcome [9]: inactive

CCOc1ccc(C(=O)OCCN(CC)CC)cc1
Potency [1]: inactive | Potency [2]: inactive | Potency [3]: inactive | Potency [4]: inactive | Potency [5]: inactive | Potency [6]: inactive | Potency [7]: inactive | outcome [8]: inactive | outcome [9]: inactive

CCOC(=O)Nc1ccc(NCc2ccc(F)cc2)nc1N
Potency [1]: inactive | Potency [2]: inactive | Potency [3]: inactive | Potency [4]: inactive | Potency [5]: inactive | Potency [6]: inactive | Potency [7]: inactive | outcome [8]: inactive | outcome [9]: inactive

CC(=O)CC(C)C
Potency [1]: inactive | Potency [2]: inactive | Potency [3]: inactive | Potency [4]: inactive | Potency [5]: inactive | Potency [6]: inactive | Potency [7]: inactive | outcome [8]: inactive | outcome [9]: inactive

Cc1[nH]c(=O)c(C#N)cc1-c1ccc2nccn2c1
Potency [1]: inactive | Potency [2]: inactive | Potency [3]: inactive | Potency [4]: inactive | Potency [5]: inactive | Potency [6]: inactive | Potency [7]: inactive | outcome [8]: inactive | outcome [9]: inactive | outcome [10]: inactive

O=S(O)CO
Potency [1]: inactive | Potency [2]: inactive | Potency [3]: inactive | Potency [4]: inactive | Potency [5]: inactive | Potency [6]: inactive | Potency [7]: inactive | outcome [8]: inactive | outcome [9]: inactive | outcome [10]: inactive

CC(C)(C)c1nnc(NS(=O)(=O)c2ccccc2)s1
Potency [1]: inactive | Potency [2]: inactive | Potency [3]: inactive | Potency [4]: inactive | Potency [5]: inactive | Potency [6]: inactive | Potency [7]: inactive | outcome [8]: inactive | outcome [9]: inactive | outcome [10]: inactive

C[C@H](NC(CCc1ccccc1)C(=O)O)C(=O)N1CCC[C@H]1C(=O)O (some centres undefined)
Potency [1]: inactive | Potency [2]: inactive | Potency [3]: inactive | Potency [4]: inactive | Potency [5]: inactive | Potency [6]: inactive | Potency [7]: inactive | outcome [8]: inactive | outcome [9]: inactive | outcome [10]: inactive

CC(C)(O)C(=O)c1ccccc1
Potency [1]: inactive | Potency [2]: inactive | Potency [3]: inactive | Potency [4]: inactive | Potency [5]: inactive | Potency [6]: inactive | Potency [7]: inactive | outcome [8]: inactive | outcome [9]: inactive | outcome [10]: inactive

COC(=O)CC(C)=O
Potency [1]: inactive | Potency [2]: inactive | Potency [3]: inactive | Potency [4]: inactive | Potency [5]: inactive | Potency [6]: inactive | Potency [7]: inactive | outcome [8]: inactive | outcome [9]: inactive | outcome [10]: inactive

CC(C)CCCC(C)N (centres undefined)
Potency [1]: inactive | Potency [2]: inactive | Potency [3]: inactive | Potency [4]: inactive | Potency [5]: inactive | Potency [6]: inactive | Potency [7]: inactive | outcome [8]: inactive | outcome [9]: inactive | outcome [10]: inactive

O=C1CCCN1C1CCCCC1
Potency [1]: inactive | Potency [2]: inactive | Potency [3]: inactive | Potency [4]: inactive | Potency [5]: inactive | Potency [6]: inactive | Potency [7]: inactive | outcome [8]: inactive | outcome [9]: inactive | outcome [10]: inactive

CC1=CC(C)C(C=O)CC1 (centres undefined)
Potency [1]: inactive | Potency [2]: inactive | Potency [3]: inactive | Potency [4]: inactive | Potency [5]: inactive | Potency [6]: inactive | Potency [7]: 4.9 µM (active) | outcome [8]: inactive | outcome [9]: inactive | outcome [10]: inactive

C=COCC1CCC(CO)CC1 (centres undefined)
Potency [1]: inactive | Potency [2]: inactive | Potency [3]: inactive | Potency [4]: inactive | Potency [5]: inactive | Potency [6]: inactive | Potency [7]: inactive | outcome [8]: inactive | outcome [9]: inactive | outcome [10]: inactive

C=C(C)CS(=O)(=O)O
Potency [1]: inactive | Potency [2]: inactive | Potency [3]: inactive | Potency [4]: inactive | Potency [5]: inactive | Potency [6]: inactive | Potency [7]: inactive | outcome [8]: inactive | outcome [9]: inactive | outcome [10]: inactive

CN(C)CCCN1c2ccccc2CCc2ccc(Cl)cc21
Potency [1]: 68.6 µM (active) and 29.8 µM (active) | Potency [2]: 68.6 µM (active) | Potency [3]: inactive | Potency [4]: 26.6 µM (active) | Potency [5]: 34.4 µM (active) and 29.8 µM (active) | Potency [6]: 30.6 µM (active) and 23.7 µM (active) | Potency [7]: inactive | outcome [8]: inactive | outcome [9]: inactive | outcome [10]: inactive

CCCCCCCCCCCCCC=O
activity change, negative = inhibition [1]: -5.31% [at 8.39 µM] | activity change, negative = cytotoxicity [2]: 2.15% [at 8.39 µM] | activation [3]: -0.302% [at 8.39 µM] | activity change, negative = inhibition [4]: 6.1% [at 8.39 µM] | activity change, negative = cytotoxicity [5]: 2% [at 8.39 µM] | activity change, negative = cytotoxicity [6]: 5.7% [at 8.39 µM] | viability change, negative = cytotoxic [7]: 6.5% [at 6.97 µM] | activity change, negative = cytotoxicity [8]: 12.8% [at 6.97 µM] | activation [9]: -2.78% [at 6.97 µM] | activity, negative = inhibition [10]: -5.43% [at 4.65 µM]

CCN(Cc1ccncc1)C(=O)C(CO)c1ccccc1 (centres undefined)
Potency [1]: inactive | Potency [2]: inactive | Potency [3]: inactive | Potency [4]: inactive | Potency [5]: inactive | Potency [6]: inactive | Potency [7]: inactive | outcome [8]: inactive | outcome [9]: inactive | outcome [10]: inactive

COc1cc(C(=O)N2CCCCCCC2)cc(OC)c1OC
Potency [1]: inactive | Potency [2]: inactive | Potency [3]: inactive | Potency [4]: inactive | Potency [5]: inactive | Potency [6]: inactive | Potency [7]: inactive | outcome [8]: inactive | outcome [9]: inactive | outcome [10]: inactive

Cc1ccc(C#N)cc1
Potency [1]: inactive | Potency [2]: inactive | Potency [3]: inactive | Potency [4]: inactive | Potency [5]: inactive | Potency [6]: inactive | Potency [7]: inactive | outcome [8]: inactive | outcome [9]: inactive | outcome [10]: inactive

NCCc1cnc[nH]1
Potency [1]: inactive | Potency [2]: inactive | Potency [3]: inactive | Potency [4]: inactive | Potency [5]: inactive | Potency [6]: inactive | Potency [7]: inactive | outcome [8]: inactive | outcome [9]: inactive | outcome [10]: inactive

Reference: PubChem BioAssay (Tox21)
